Laboratory results: PubChem BioAssay AID1159580 (chemical genetic matrix, 2015)
Several values for one entry are separate records, joined by “and”; a condition that tells them apart may be missing. Equal values may be shown once. Screen size: about 5,500 compounds; about 2,000 (36%) were called active. Inconclusive results (about 18%) are left out. Cut-off read from the data, not from the text of the source: active = normalized growth mostly below about 0.91 (no sharp cut-off); inconclusive = no clear call, values can overlap the other calls; inactive = mostly above about 0.92. The list shows a part of the results.

Assay: chemical genetic growth profiling, strain panel (AID 1159580);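 note: tested at 20 µM; growth read once vehicle control cultures reached saturation at 30 °C; 1 = growth at the plate median or of vehicle wells; lower values mean less growth of the strain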
Conditions: S. cerevisiae deletion strains, growth OD

For `CN(C)CCCN1c2ccccc2CCc2ccc(Cl)cc21`, the normalized growth (locus YAL013W, strain DEP1, stronger effect = lower value) was 0.92 (inactive) and 0.962 (inactive), the normalized growth (locus YAL021C, strain ccr4, stronger effect = lower value) was 0.899 (active) and the normalized growth (locus YAL026C, strain drs2, stronger effect = lower value) was 0.77 (active). For the same compound, the normalized growth (locus YAL030W, strain snc1, stronger effect = lower value) was 1 (inactive), the normalized growth (locus YAL040C, strain CLN3, stronger effect = lower value) was 1.02 (inactive) and the normalized growth (locus YBL061C, strain skt5, stronger effect = lower value) was 1.01 (inactive). The normalized growth (locus YBR009C, strain hhf1, stronger effect = lower value) was 0.944 (inactive), the normalized growth (locus YBR021W, strain FUR4, stronger effect = lower value) was 0.561 (active) and the normalized growth (locus YBR023C, strain chs3, stronger effect = lower value) was 1.01 (inactive). For the same compound, the normalized growth (locus YBR171W, strain sec66, stronger effect = lower value) was 0.99 (inactive), the normalized growth (locus YBR229C, strain ROT2, stronger effect = lower value) was 0.975 (inactive) and the normalized growth (locus YBR231C, strain swc5, stronger effect = lower value) was 1.01 (inactive). The normalized growth (locus YBR279W, strain paf1, stronger effect = lower value) was 0.996 (inactive), the normalized growth (locus YCL011C, strain gbp2, stronger effect = lower value) was 0.984 (inactive) and the normalized growth (locus YCL016C, strain dcc1, stronger effect = lower value) was 0.994 (inactive). For the same compound, the normalized growth (locus YCL029C, strain bik1, stronger effect = lower value) was 1 (inactive), the normalized growth (locus YCL061C, strain MRC1 (second series), stronger effect = lower value) was 0.999 (inactive) and the normalized growth (locus YCL061C, strain MRC1, stronger effect = lower value) was 1 (inactive). The normalized growth (locus YCL069W, strain vba3, stronger effect = lower value) was 1 (inactive), the normalized growth (locus YCR088W, strain abp1, stronger effect = lower value) was 1 (inactive) and the normalized growth (locus YDL005C, strain med2, stronger effect = lower value) was 1.03 (inactive). For the same compound, the normalized growth (locus YDL035C, strain GPR1, stronger effect = lower value) was 0.824 (active), the normalized growth (locus YDL040C, strain nat1, stronger effect = lower value) was 0.998 (inactive) and the normalized growth (locus YDL074C, strain BRE1, stronger effect = lower value) was 0.674 (active). For the same compound, the normalized growth (locus YDL101C, strain DUN1, stronger effect = lower value) was 0.977 (inactive), the normalized growth (locus YDL134C, strain PPH21, stronger effect = lower value) was 0.812 (active) and the normalized growth (locus YDL185W, strain tfp1, stronger effect = lower value) was 0.984 (inactive). The normalized growth (locus YDL192W, strain arf1, stronger effect = lower value) was 0.933 (inactive), the normalized growth (locus YDR001C, strain nth1, stronger effect = lower value) was 1.01 (inactive) and the normalized growth (locus YDR069C, strain doa4, stronger effect = lower value) was 0.919 (inactive). For the same compound, the normalized growth (locus YDR101C, strain arx1, stronger effect = lower value) was 1 (inactive), the normalized growth (locus YDR137W, strain rgp1, stronger effect = lower value) was 1.21 [resistant] (active) and the normalized growth (locus YDR150W, strain NUM1, stronger effect = lower value) was 1.01 (inactive). The normalized growth (locus YDR159W, strain sac3, stronger effect = lower value) was 1.04 (inactive), the normalized growth (locus YDR162C, strain NBP2, stronger effect = lower value) was 0.725 (active) and the normalized growth (locus YDR195W, strain ref2) was 1.07 (inactive). The normalized growth (locus YDR297W, strain sur2, stronger effect = lower value) was 1.01 (inactive), the normalized growth (locus YDR318W, strain mcm21, stronger effect = lower value) was 0.978 (inactive) and the normalized growth (locus YDR334W, strain swr1, stronger effect = lower value) was 1.01 (inactive). For the same compound, the normalized growth (locus YDR335W, strain msn5, stronger effect = lower value) was 1 (inactive), the normalized growth (locus YDR388W, stronger effect = lower value) was 0.825 (active) and the normalized growth (locus YDR392W, strain spt3, stronger effect = lower value) was 0.93 (inactive). For the same compound, the normalized growth (locus YDR502C, strain sam2, stronger effect = lower value) was 0.963 (inactive), the normalized growth (locus YEL003W, strain gim4, stronger effect = lower value) was 0.984 (inactive) and the normalized growth (locus YEL037C, strain rad23, stronger effect = lower value) was 1 (inactive). The normalized growth (locus YEL061C, strain CIN8 (second series), stronger effect = lower value) was 1.01 (inactive), the normalized growth (locus YEL061C, strain CIN8, stronger effect = lower value) was 0.99 (inactive) and the normalized growth (locus YER002W, strain NOP16, stronger effect = lower value) was 1.08 (inactive). The normalized growth (locus YER015W, strain faa2, stronger effect = lower value) was 0.972 (inactive), the normalized growth (locus YER016W, strain bim1, stronger effect = lower value) was 1 (inactive) and the normalized growth (locus YER110C, stronger effect = lower value) was 0.999 (inactive). For the same compound, the normalized growth (locus YER111C, strain swi4, stronger effect = lower value) was 0.994 (inactive), the normalized growth (locus YER155C, strain BEM2 (second series), stronger effect = lower value) was 1.01 (inactive) and the normalized growth (locus YER155C, strain BEM2, stronger effect = lower value) was 1 (inactive). For the same compound, the normalized growth (locus YER167W, strain BCK2, stronger effect = lower value) was 0.952 (inactive), the normalized growth (locus YFR010W, strain ubp6, stronger effect = lower value) was 0.882 (active) and the normalized growth (locus YGL078C, strain dbp3, stronger effect = lower value) was 0.989 (inactive). For the same compound, the normalized growth (locus YGL086W, strain mad1, stronger effect = lower value) was 0.967 (inactive), the normalized growth (locus YGL167C, strain pmr1, stronger effect = lower value) was 1 (inactive) and the normalized growth (locus YGL173C, strain kem1, stronger effect = lower value) was 0.967 (inactive). The normalized growth (locus YGL227W, strain vid30, stronger effect = lower value) was 0.993 (inactive), the normalized growth (locus YGL240W, strain doc1, stronger effect = lower value) was 1 (inactive) and the normalized growth (locus YGL248W, strain PDE1, stronger effect = lower value) was 0.917 (inactive). For the same compound, the normalized growth (locus YGL253W, strain hxk2, stronger effect = lower value) was 0.971 (inactive), the normalized growth (locus YGR135W, strain pre9, stronger effect = lower value) was 0.784 (active) and the normalized growth (locus YGR252W, strain gcn5, stronger effect = lower value) was 0.527 (active). The normalized growth (locus YHR013C, strain ard1, stronger effect = lower value) was 0.852 (inactive), the normalized growth (locus YHR027C, strain rpn1, stronger effect = lower value) was 0.915 (active) and the normalized growth (locus YHR030C, strain SLT2, stronger effect = lower value) was 0.876 (active) and 1 (inactive). For the same compound, the normalized growth (locus YHR079C, strain IRE1 (second series), stronger effect = lower value) was 0.992 (inactive), the normalized growth (locus YHR079C, strain IRE1, stronger effect = lower value) was 0.981 (inactive) and the normalized growth (locus YHR094C, strain hxt1, stronger effect = lower value) was 0.993 (inactive). The normalized growth (locus YHR129C, strain ARP1, stronger effect = lower value) was 0.986 (inactive), the normalized growth (locus YHR142W, strain chs7, stronger effect = lower value) was 0.977 (inactive) and the normalized growth (locus YHR200W, strain rpn10, stronger effect = lower value) was 0.998 (inactive). The normalized growth (locus YIL066C, strain RNR3, stronger effect = lower value) was 0.836 (active), the normalized growth (locus YIL073C, strain SPO22, stronger effect = lower value) was 0.79 (inactive) and the normalized growth (locus YIL125W, strain kgd1, stronger effect = lower value) was 0.993 (inactive). The normalized growth (locus YIR030C, strain dcg1, stronger effect = lower value) was 0.995 (inactive), the normalized growth (locus YJL092W, strain hpr5, stronger effect = lower value) was 1.01 (inactive) and the normalized growth (locus YJL095W, strain BCK1 (second series), stronger effect = lower value) was 0.997 (inactive). The normalized growth (locus YJL095W, strain BCK1, stronger effect = lower value) was 0.696 (active) and 0.99 (inactive), the normalized growth (locus YJL115W, strain asf1, stronger effect = lower value) was 0.997 (inactive) and the normalized growth (locus YJL129C, strain trk1, stronger effect = lower value) was 1.02 (inactive). For the same compound, the normalized growth (locus YJL134W, strain LCB3, stronger effect = lower value) was 0.991 (inactive), the normalized growth (locus YJL154C, strain vps35, stronger effect = lower value) was 1 (inactive) and the normalized growth (locus YJL164C, strain tpk1, stronger effect = lower value) was 0.993 (inactive). For the same compound, the normalized growth (locus YJL166W, strain qcr8, stronger effect = lower value) was 0.957 (inactive), the normalized growth (locus YJL168C, strain set2, stronger effect = lower value) was 0.993 (inactive) and the normalized growth (locus YJL187C, strain SWE1 (second series), stronger effect = lower value) was 0.887 (inactive). For the same compound, the normalized growth (locus YJL187C, strain SWE1, stronger effect = lower value) was 1 (inactive) and the normalized growth (locus YJR043C, strain POL32, stronger effect = lower value) was 1.01 (inactive).
